Screen size: about 1,500 compounds; about 430 (29%) were called active. These entries were drawn from the full list. Measured potencies and affinities stand elsewhere. Values without a mark were called inactive. No rule for the calls is given here.
Experiment: insulin secretion activators without glucose, dose response, counter-screen for glucose-dependent insulin secretion activators, cell-based, INS-1E, Gaussia luciferase, luminescence, cherry-pick (AID 977606);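 also: 0% = median of neutral control wells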
Details: INS-1E Gaussia luciferase insulin secretion, no glucose, 100% = twice neutral-control luminescence; series mostly up to 35 µM; activation: at the top concentration

Row | Structure (SMILES) | activation [%]
1 | C=CCOc1cccc(C(=O)N2CCC(CCC(=O)NC3CC3)CC2)c1 | -12.5
2 | COc1ccc(CCNc2ccncn2)cc1OC | -4.77
3 | Cc1cc2cc(C#N)c(N3CCOCC3)nc2cc1Cl | -1.36
4 | CCN1CCN(CCCNC(=O)c2ccc3c(c2)N(Cc2ccccc2)CCS3)CC1 | 37.4
5 | Nc1[nH]c(C(=O)c2ccccc2)c(-c2c(F)cccc2F)c1C(=O)c1ccc(Cl)c(Cl)c1 | 58.5
6 | Cc1cn(CC(C)C)c(=O)n(-c2ccccc2)c1=O | -7.49
7 | COc1ccc(CC(=O)OCC(=O)N2CCc3ccccc32)cc1OC | 3.22
8 | COc1cc2c(cc1OC)CN(C(=O)Cc1ccccc1)CC2 | -4.85
9 | CC/C(O)=C1\C(=O)CC(C)(C)CC1=Nc1ccccc1C | -0.909
10 | CC(C)(C)c1ccc(C#C[C@@H]2C=C[C@H]3OC(=O)CC/C=C/CCC(=O)OC[C@H]3O2)cc1 | 14.5
11 | CC1CCc2nc(N)c(C#N)c(-c3ccncc3)c2C1 (configuration not stated) | -10.7
12 | Cc1c(C=O)c2ccccn2c1C(=O)c1ccc(F)cc1 | 0.457
13 | COc1ccccc1Nc1c2c(nc3ccc(N)cc13)CCCC2 | 11.6
14 | CN(C)c1ccc(CC(=O)N2CCCCC2c2cc(C(=O)Nc3ccccc3Cl)no2)cc1 (configuration not stated) | -26.1
15 | O=C(O)CNS(=O)(=O)c1ccc2c(c1)Cc1cc(S(=O)(=O)NCC(=O)O)ccc1-2 | -4
16 | CCc1cc2c(COC(=O)c3cccc(S(C)(=O)=O)c3)cc(=O)oc2cc1O | -16.9
17 | CCN(CC)C(=O)Cn1cc(C(=O)C(=O)N2CCN(Cc3ccccc3)CC2)c2ccccc21 | 11.5
18 | Cc1ccc(-c2nc3c(=O)n(C)c4ccccc4c3o2)cc1 | -7.37
19 | O=C(CC(c1ccccc1)c1ccco1)N1CCOCC1 (configuration not stated) | 34.3
20 | CC(C)CCC(O)(CCC(C)C)C(=O)NN1CCCCC1 | -21.7
21 | COc1ccc(C2=NN(c3ccc(C(=O)O)cc3)C(c3ccc(OC)c(OC)c3)C2)cc1 (configuration not stated) | -0.29
22 | CCOc1cc(C2C3=C(CC(C)(C)CC3=O)Nc3n[nH]c(C)c32)ccc1O (configuration not stated) | 0.859
23 | CC(C)CCN1C(=O)CSCC1(C)C(=O)NC(C)C (configuration not stated) | -4.81

Row | Structure (SMILES) | activation [%]
24 | CCCc1nnc2c(N(C)S(=O)(=O)c3ccc(C)cc3)nc3ccccc3n12 | -6.68
25 | Cc1cc(=O)[nH]c2c1c(C)nn2C1CCCC1 | 1.46
26 | N#Cc1sc2nc(C3CC3)cc(-c3ccccc3)c2c1N | 1.96
27 | COc1cc2c(cc1OC)C1=C(C#N)CCC(=NC(=O)c3ccco3)N1CC2 | 11.7
28 | O=C(CN1C(=O)CCC1=O)Nc1cccc2c1C(=O)NC2=O | -11.5
29 | Cc1cc(-c2ccc(Br)cc2)n2nc(C)cc2n1 | -1.47
30 | CSc1ncccc1C(=O)NCCc1ccccc1F | 2.04
31 | CSc1ccc2nnc(-c3cccc(F)c3)n2n1 | 2.54
32 | CCSc1nnc2ccc(-c3ccc(C)cc3)nn12 | 0.044
33 | O=C(CCCC(=O)c1ccccc1)NCc1ccccc1 | 6.76
34 | CCCn1c(=O)c(C(=O)NCc2ccccc2)c(O)c2ccccc21 | -13.3
35 | O=C(CCc1nc2ccccc2c(=O)[nH]1)NNC(=O)c1cccc(Cl)c1 | -7.41
36 | CCOc1ccc(CCNC(=O)COC(=O)c2nccnc2N)cc1OCC | -10.8
37 | COc1ccccc1C(C)NS(=O)(=O)c1ccc(Cl)nc1 (configuration not stated) | 1.68
38 | CN(C)CCCN(C(=O)CCOc1ccccc1)c1nc2ccc(F)cc2s1 | 31.2
39 | COc1cc2c(cc1OC)CN(C(=O)CNS(=O)(=O)c1ccc(C)c(C)c1)CC2 | -0.552
40 | COc1ccc(S(=O)(=O)N2CCC(C(=O)NCc3ccccn3)CC2)cc1OC | 11.7
41 | Cc1ccc(-c2[nH]nc3c2C(c2cccnc2)C(C#N)=C(N)O3)cc1 (configuration not stated) | -7.15
42 | CC(=O)c1c(O)c2cccc3c2n(c1=O)CCC3 | 23
43 | Cc1cccnc1NC(=O)c1ccc(S(=O)(=O)N2CCCCC2)cc1 | 1.48
44 | O=C(NCCC1CCCCN1S(=O)(=O)c1ccc(F)cc1)C(=O)NCc1cccnc1 (configuration not stated) | -6.46
45 | CCOc1cc(OCC)cc(C(=O)Nc2cccnc2)c1 | -5.89
46 | CCOc1ccc(NC(=O)[C@@H](NC(=O)OCc2ccccc2)[C@@H](C)CC)cc1 | 63.9

Row | Structure (SMILES) | activation [%]
47 | Cc1ccc2c(=O)cc(C(=O)NC3CCS(=O)(=O)C3)oc2c1C (configuration not stated) | -3.07
48 | CCOC(=O)N1CCN(C(=O)COc2ccccc2OC)CC1 | 10.9
49 | CN1CCCCCC1C(=O)N1CCC(N2CCC(C(=O)N3CCOCC3)CC2)CC1 (configuration not stated) | 7.18
50 | C/C(=N/NC(=O)c1ccc(Br)s1)c1ccncc1 | 4.11
51 | C/C(=N/NC(=O)c1ccc(Br)o1)c1ccncc1 | 17.2
52 | Cc1ccc(C(=O)Nc2cccc(C(=O)N/N=C/c3ccc(F)cc3)c2)cc1 | 9.11
53 | O=C(Nc1ncn[nH]1)c1ccc(Cl)c(Cl)c1 | -8.6
54 | COc1ccc(CC(=O)N2CCc3cc(OC)c(OC)cc3C2)cc1 | -13.2
55 | COc1cccc(-n2c(=O)c3ccccc3n(CC(=O)NCC3CCCO3)c2=O)c1 (configuration not stated) | -5.02
56 | O=S(=O)(c1ccc(-c2csc(Nc3ccc(Br)cc3)n2)cc1)N1CCCC1 | 16.7
57 | O=c1[nH]nc(-c2ccc(F)cc2)cc1Cc1cccs1 | 10
58 | CCCCNC(=O)c1ccccc1NC(=O)C1=C(C)OCCS1 | 1.2
59 | CCOCC(=O)Nc1c(C(=O)OCC)oc2ccccc12 | -1.44
60 | COc1ccc(CNC(=O)CN2C(=O)NC3(CCCCCC3)C2=O)cc1 | -21.9
61 | CCCCNC(=O)C1(C)CCN1C(=O)Cc1cccc2ccccc12 (configuration not stated) | 6.5
62 | CCOC(=O)C1=C(COC(=O)c2cccs2)NC(=O)NC1C (configuration not stated) | -0.795
63 | CCOc1ccc(CCNC(=O)COC(=O)c2cccc(N(C)C)c2)cc1OCC | -30.4
64 | O=S(=O)(NCc1ccccc1)c1ccc(-n2cccn2)cc1 | -7.58
65 | CCCCc1nc(N)c(C#N)c(-c2ccco2)c1CCC | 37.6
66 | CC(C)n1cc(/C(N)=N/O)c(=O)n(Cc2ccccc2)c1=O | -1.49
67 | CCCc1nc(N)sc1C(=O)OCC | -20
68 | Cc1nc2ccccc2c2nc(NC(=O)C(F)(F)F)nn12 | -14.6
69 | COC(=O)C[C@@H]1C=C[C@H](NC(=O)Cc2ccccn2)[C@@H](CO)O1 | 1.47

Row | Structure (SMILES) | activation [%]
70 | CCCOC(=O)Nc1ccc(S(=O)(=O)Nc2ncccn2)cc1 | -0.934
71 | CCCc1cc(=O)oc2cc(C)cc(OCC(=O)Nc3ccc(S(N)(=O)=O)cc3)c12 | 52.8
72 | Cn1cc(Br)c(C(=O)NNC(=O)c2ccccc2)n1 | 9.54
73 | Cc1[nH]n(-c2ccc(Br)cc2)c(=O)c1/C=N/NC(=O)c1ccccc1 | -20
74 | O=S(=O)(c1ccc(NCCCO)nc1)N1CCOCC1 | -4.23
75 | CCOc1ncccc1C(=O)OCC(=O)NCCc1ccc(S(N)(=O)=O)cc1 | -1.58
76 | CCOC(=O)c1cn(-c2ccccc2)nc1-c1ccncc1 | 16.9
77 | COCCNc1nc(NCCCN(C)C)c2sccc2n1 | -7.39
78 | CCCc1nnc2n1N=C(c1ccc(OC)c(OC)c1)CS2 | -7.53
79 | O=S(=O)(c1cccs1)N1CN(C2CCCCC2)c2nc3ccccc3nc21 | -1.77
80 | Cc1nc(N)c(C#N)c(-c2cccnc2)c1-c1ccccc1 | -1.76
81 | O=C1NC(c2ccccc2)c2c(-c3ccccc3)n[nH]c21 (configuration not stated) | 4.52
82 | C=CCN1C(=O)c2n[nH]c(COC)c2C1c1ccc(F)cc1 (configuration not stated) | 28.3
83 | CNC(=O)C(=O)NCC1OCCCN1S(=O)(=O)c1ccc(F)cc1C (configuration not stated) | 6.38
84 | COc1ccc(-c2ocnc2C(=O)Nc2ccc(N3CCOCC3)cc2N2CCOCC2)cc1OC | -16.6
85 | O=C(Cc1ccsc1)NNC(=O)c1ccccc1Cl | -8.88
86 | C/C=C1\COC(C(=O)NCc2ccccc2)(C(F)(F)F)C=C1C=C(C)C (configuration not stated) | 12.9
87 | CCC(CC)NC(=O)CN1CCN(S(=O)(=O)c2cccs2)CC1 | -5.53
88 | COc1ccc(CCNC(=O)CCCc2nnc3n(C)c(=O)c4sccc4n23)cc1OC | 20.7
89 | Cc1cc(Oc2cccnc2)ccc1NC(=O)Cc1cn(C)c2ccccc12 | -5.92
90 | Cc1ccc2c(c1)N(C(C)C(=O)NCc1cccs1)C(=O)CO2 (configuration not stated) | -11.5
91 | CCCn1c(C)cc(C)c(C#N)c1=O | 2.75
92 | C[C@H]1CN([C@@H](C)CO)C(=O)c2cc(C#CCc3ccccc3)cnc2O[C@@H]1CN(C)C(=O)C1CC1 | -25.5

Row | Structure (SMILES) | activation [%]
93 | COc1ccccc1-c1cnc2c(c1)C(=O)N([C@H](C)CO)C[C@@H](C)[C@@H](CN(C)C(C)=O)O2 | 33.6
94 | COCC(=O)N(C)C[C@H]1Oc2cc(Br)ccc2S(=O)(=O)N([C@H](C)CO)C[C@H]1C | -3
95 | C[C@H](CO)N1C[C@H](C)[C@@H](CN(C)C(=O)CC2CC2)Oc2cc(C#CC(C)(C)O)ccc2S1(=O)=O | 18
96 | Cc1c(P(=S)(c2ccccc2)c2ccccc2)[n+]2ccccc2n1C/C=C/c1ccccc1 | 35.7
97 | COc1cc2c(cc1OC)-c1cc(Nc3ccccc3Br)nc(=O)n1CC2 | -12.7
98 | CCNc1nc(C)nc2c1oc1ccccc12 | -3.38
99 | O=C(COC(=O)c1ncc(Cl)c(Cl)c1Cl)NC1CCS(=O)(=O)C1 (configuration not stated) | -6.54
100 | Fc1ccccc1-c1nnc2ccc3ccccc3n12 | -4.34
101 | O=c1c2ccccc2nnn1Cc1ccccc1 | -13.8
102 | CCc1nc2n[nH]c(N)c2c2c1CCCC2 | 15.9
103 | COCCNc1nc(NCCCN2CCCC2=O)c2sccc2n1 | 0.526
104 | CCCCOc1ccc(C2=NNC(=O)CC2)cc1 | 2.01
105 | CCc1cc2c(COC(=O)c3cccc(NS(C)(=O)=O)c3)cc(=O)oc2cc1O | -6.11
106 | COCCNc1nc(Oc2ccc(C(N)=O)cc2)c2sccc2n1 | -5.61
107 | CC(C)Cc1nc2n[nH]c(N)c2c2c1COC(C)(C)C2 | 10.5
108 | Cc1cc(C)c2oc(C(=O)Nc3ccc(S(=O)(=O)Nc4nccc(C)n4)cc3)cc(=O)c2c1 | -2.17
109 | O=C(N/N=C/c1ccc2c(c1)OCO2)c1ccc(Cl)cc1Cl | -15.4
110 | C=CCNC(=O)c1cc(-c2ccc3c(c2)OCO3)on1 | -13.2
111 | COc1ccc(C2CC(=O)Nc3sc(=N)c4c(N)c(C#N)c(N)nc4c32)cc1OC (configuration not stated) | -7.45
112 | Cc1ccsc1/C=N/n1c(-c2ccncc2)n[nH]c1=S | 1.74
